The source made the active and inactive calls. How the source made its calls: active means hit-call score of the fitted dose curve at least 0.9, where 1 is the maximum; inactive means score below 0.9.
Molecular target: human Cyclooxygenase COX2, PTGS2 (gene 5743) (UniProt P35354)
Assay: ERF_FR_ENZ_hPTGS2: Eurofins (ERF) Enzymatic LeadHunter Assay for human Cyclooxygenase COX2, conducted at France lab site
Experimental: ERF_FR_ENZ_hPTGS2 is a biochemical, single-readout assay that uses extracted gene-proteins in a cell-free assay. Measurements were taken 0.083 hour after chemical dosing in a 96-well plate. See COX2 Human Cyclooxygenase Enzymatic Assay, Cerep.ERF_FR_ENZ_hPTGS2 is an assay component calculated from the ERF_FR_ENZ_hPTGS2 assay. It is designed to measure enzyme activity using a type of enzyme reporter as detected by fluorescence intensity with fluorimetry technology.Data from the assay component ERF_FR_ENZ_hPTGS2 was analyzed at the assay endpoint, ERF_FR_ENZ_hPTGS2, in the positive analysis fitting direction relative to DMSO as the negative control and baseline of activity. Using a type of enzyme reporter, loss-of-signal activity can be used to understand changes in binding as they relate to gene PTGS2. To generalize the intended target to other relatable targets, this assay endpoint is annotated to the stress response intended target family, where the subfamily is cyclooxygenase.
Human cells are incubated for 5 minutes at room temprature with Arachidonic acid (1.2uM) + ADHP (25 uM) as sunstrate and ns-398 as control inhibitor. Test Sample Requirements: Minimum for 1) Screen: 60 ul of 10 mM stock -OR- 1 mg (pre-weighed) for 10 uM final testing. 2) Dose Response: 90 ul of 10 mM stock -OR- 1 mg (pre-weighed) for a top concentration at 10 uM.

Chain of human Cyclooxygenase COX2, PTGS2 (gene 5743) (P35354 whole entry, looked up): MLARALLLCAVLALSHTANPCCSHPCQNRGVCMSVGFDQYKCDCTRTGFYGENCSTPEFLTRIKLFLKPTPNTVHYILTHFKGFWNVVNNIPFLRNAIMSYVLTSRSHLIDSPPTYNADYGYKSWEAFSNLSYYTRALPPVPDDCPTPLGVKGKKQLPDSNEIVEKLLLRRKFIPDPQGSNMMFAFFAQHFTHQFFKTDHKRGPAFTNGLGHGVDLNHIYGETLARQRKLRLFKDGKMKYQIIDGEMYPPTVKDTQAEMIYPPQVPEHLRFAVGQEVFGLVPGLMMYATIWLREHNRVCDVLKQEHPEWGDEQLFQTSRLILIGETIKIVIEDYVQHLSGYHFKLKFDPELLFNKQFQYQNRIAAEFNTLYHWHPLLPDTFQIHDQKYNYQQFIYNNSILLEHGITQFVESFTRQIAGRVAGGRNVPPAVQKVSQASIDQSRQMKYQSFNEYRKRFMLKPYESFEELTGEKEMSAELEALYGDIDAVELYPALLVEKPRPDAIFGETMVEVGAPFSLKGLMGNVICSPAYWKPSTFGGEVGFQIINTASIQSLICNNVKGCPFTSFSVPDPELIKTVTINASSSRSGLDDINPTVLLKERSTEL

Row | SMILES | AC50
1 | COc1cc(CCC(=O)CC(=O)CCc2ccc(O)c(OC)c2)ccc1O | 274 nM (active)

Source: PubChem BioAssay AID2284129 (EPA ToxCast)
